Several values for one entry are separate records, joined by “and”; a condition that tells them apart may be missing. Identical values can stand only once. Results filed as inconclusive are left out. The source holds several records for some structures; these can differ, active in one and inactive in another. Activity calls are given as the source filed them. Calls come from the whole dose curve; as a rule, active = well fitted curve in the direction sought with a large enough effect; inconclusive = small, poorly fitted or top-dose-only effect, or another doubt; inactive = no such curve, though single readings can be large; an effect the other way counts as inactive or inconclusive.
How the values were obtained:
[1] = Viability qHTS for spleen associated tyrosine kinase inhibitor (SYKi) drug resistant MV4-11 cells (AID 1963824); conditions: SYKi-resistant MV4-11 viability, CellTiter-Glo, 72 h; series mostly up to 45 µM; note: potency is the fitted concentration of half-maximal effect; nearly all actives have a fitted effect of over 35% in size
Method in brief: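 CellTiter-Glo luminescence, read 10 min after reagent addition, reports viability after a 72 hr compound exposure. Cells are an MV4-11 line made resistant to SYK inhibition, seeded at 500 per well onto compound-containing plates.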

[2] = Quantitative highthroughput screen to assess conditional lethalithy of NOMO1 cells grown in RPMI1640 with untreated serum (RPMI+s) (AID 1963876); conditions: NOMO1 AML cells in RPMI+serum, CellTiter-Glo viability, 48 h; series mostly up to 45.8 µM; note: nearly all actives have a fitted effect of over 35% in size; note: potency is the fitted concentration of half-maximal effect;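 for Viability: 100% = DMSO wells and 0% = empty wells without cells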
Method in brief: (§1)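 Each medium arm—HPLM with 10% dialyzed FBS, or RPMI1640 with 5 mM glucose and 10% untreated or dialyzed FBS—was screened against an 11-point, 3-fold compound titration for 48 h at 37 °C, with CellTiter-Glo luminescence as endpoint.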

[3] = Quantitative highthroughput screen to assess conditional lethalithy of P12 Ichikawa cells grown in RPMI1640 with dialyzed fetal bovine serum (RPMI+ds) (AID 1963880); conditions: ATP luminescence, 48 h; Potency: P12-Ichikawa viability; series mostly up to 45.8 µM; note: nearly all actives have a fitted effect of over 35% in size; note: potency is the fitted concentration of half-maximal effect;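 for Viability: 100% = DMSO wells and 0% = empty wells on each plate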
Method in brief: as §1

[4] = Quantitative highthroughput screen to assess conditional lethalithy of P12 Ichikawa cells grown in RPMI1640 with untreated serum (RPMI+s) (AID 1963881); conditions: ATP luminescence, 48 h; Potency: viability; series mostly up to 45.8 µM; note: nearly all actives have a fitted effect of over 35% in size; note: potency is the fitted concentration of half-maximal effect;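 for Viability: 100% = DMSO wells and 0% = empty wells without cells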
Method in brief: as §1

[5] = Quantitative highthroughput screen to assess conditional lethalithy of SEM cells grown in Human Plasma-Like Medium with dialyzed fetal bovine serum (HPLM+ds) (AID 1963882); conditions: SEM B-ALL cells in HPLM+ds, CellTiter-Glo viability, 48 h; series mostly up to 45.8 µM; note: nearly all actives have a fitted effect of over 35% in size; note: potency is the fitted concentration of half-maximal effect
Method in brief: as §1

[6] = Quantitative highthroughput screen to assess conditional lethalithy of SEM cells grown in RPMI1640 with dialyzed fetal bovine serum (RPMI+ds) (AID 1963884); conditions: SEM B-ALL cells, RPMI+dialyzed FBS, CellTiter-Glo viability, 48 h; series mostly up to 45.8 µM; note: nearly all actives have a fitted effect of over 35% in size; note: potency is the fitted concentration of half-maximal effect;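 for Viability: 100% = DMSO control wells and 0% = empty wells without cells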
Method in brief: as §1

[7] = Cellular viability qHTS for adrenocortical cancer (ACC) cell line SW-13 (AID 1963989); conditions: SW-13 ACC cells viability, CellTiter-Glo, 48 h; activity (max response): stronger effect = lower value; note: nearly all actives have a fitted effect of over 65% in size; note: potency is the fitted concentration of half-maximal effect;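 for activity (max response): cells grown in serum-free medium with ITS supplement; % is set by controls: 0 for no effect and ±100 for the full control effect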
Method in brief: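 48 h treatment, SW-13 in ITS/DMEM serum-free; doses up to 46 uM; readout CellTiter-Glo luminescence; curve fit four-parameter logistic.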

[8] = Cellular viability qHTS for adrenocortical cancer (ACC) cell line NCI-H295R (AID 1963990); conditions: CellTiter-Glo ATP luminescence, 48 h; series mostly up to 46.1 µM; note: nearly all actives have a fitted effect of over 60% in size; note: potency is the fitted concentration of half-maximal effect
Method in brief: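 Compound titrations (up to 46 uM final) are applied to NCI-H295R cultures for 48 h at 37C. Viable cell number is estimated by CellTiter-Glo signal, normalised to DMSO and doxorubicin controls.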

[9] = Quantitative highthroughput screen to assess conditional lethalithy of NOMO1 cells grown in RPMI1640 with dialyzed fetal bovine serum (RPMI+ds) (AID 1963877); conditions: NOMO1 in RPMI+dialyzed FBS viability, ATP luminescence, 48 h; series mostly up to 45.8 µM;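 note: 100% = DMSO control wells and 0% = empty wells; nearly all actives have a fitted effect of over 30% in size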
Method in brief: as §1

[10] = Quantitative highthroughput screen to assess conditional lethalithy of NOMO1 cells grown in Human Plasma-Like Medium with dialyzed fetal bovine serum (HPLM+ds) (AID 1963878); conditions: NOMO1 AML cells in HPLM+ds, CellTiter-Glo viability, 48 h; series mostly up to 45.8 µM; note: nearly all actives have a fitted effect of over 35% in size; note: potency is the fitted concentration of half-maximal effect;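 for Viability: 100% = DMSO wells and 0% = empty wells on each plate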
Method in brief: as §1

[11] = Quantitative highthroughput screen to assess conditional lethalithy of P12 Ichikawa cells grown in Human Plasma-Like Medium with dialyzed fetal bovine serum (HPLM+ds) (AID 1963879); conditions: ATP luminescence, 48 h; Potency: viability; series mostly up to 45.8 µM; note: nearly all actives have a fitted effect of over 35% in size; note: potency is the fitted concentration of half-maximal effect
Method in brief: as §1

[12] = Quantitative highthroughput screen to assess conditional lethalithy of SEM cells grown in RPMI1640 with unreated serum (RPMI+s) (AID 1963883); conditions: SEM B-ALL cells, CellTiter-Glo viability, 48 h; series mostly up to 45.8 µM; note: nearly all actives have a fitted effect of over 35% in size; note: potency is the fitted concentration of half-maximal effect;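 for Viability: 100% = DMSO wells and 0% = empty wells without cells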
Method in brief: as §1

SMILES	Potency [1]	Potency [2]	Potency [3]	Potency [4]	Potency [5]	Potency [6]	Potency [7]	Potency [8]	activity (max response) [7]	Potency [9]	Potency [10]	Potency [11]	Potency [12]
COc1ncc(-c2ccc3nccc(-c4ccnnc4)c3c2)cc1NS(=O)(=O)c1ccc(F)cc1F	58 nM (active) and 132 nM (active)	0.105 µM (active)	2.09 µM (active)	0.743 µM (active)	0.469 µM (active)	0.372 µM (active)	1.12 µM (active)	28.2 nM (active)	–	–	–	–	–
OCCN(CCO)c1nc(N2CCCCC2)c2nc(N(CCO)CCO)nc(N3CCCCC3)c2n1	18.8 µM (active) and 14.8 µM (active)	inactive	–	–	inactive	–	5.17 µM (active)	1.46 µM (active) and inactive	-9.57% (inactive)	–	–	–	–
C[C@]12CC[C@H](O)CC1=CCC1C2CC[C@]2(C)C(n3cnc4ccccc43)=CCC12 (stereo not given in full)	7.42 µM (active)	–	inactive	inactive	inactive	inactive	–	inactive	-10.3% (inactive)	inactive	inactive	inactive	inactive
CCn1nnc2c(N3CCOCC3)nc(-c3ccc(NC(=O)Nc4ccc(C(=O)N5CCN(C)CC5)cc4)cc3)nc21	29.1 nM (active) and 46.8 nM (active)	inactive	–	–	–	–	–	inactive	–	–	–	–	–
CN(C)C(=O)c1ccc(S(=O)(=O)c2ccc(NC(=O)[C@@](C)(O)C(F)(F)F)c(Cl)c2)cc1	9.2 µM (active) and 3.72 µM (active)	11.8 µM (active)	–	14.8 µM (active)	–	–	–	inactive	–	–	10.5 µM (active)	–	11.8 µM (active)
CC(C)(Sc1ccc(CCN(CCCCC2CCCCC2)C(=O)NC2CCCCC2)cc1)C(=O)O	18.6 µM (active)	inactive	–	inactive	inactive	inactive	–	inactive	4.08% (inactive)	–	inactive	inactive	inactive
Cc1ccc(C(C)(O)c2nc3ccccc3s2)c(C)c1 (stereo not given)	16.6 µM (active)	13.2 µM (active)	18.7 µM (active)	–	–	–	–	–	–	–	–	10.5 µM (active)	–
CS(=O)(=O)c1ccc(-c2cnc(N)c(C(=O)Nc3ccccc3)n2)cc1	2.91 µM (active)	inactive	–	8.33 µM (active)	8.33 µM (active)	8.33 µM (active)	–	–	–	–	–	–	–
O=c1cc(-c2ccccc2)oc2cc(O)c(O)c(O)c12	18.6 µM (active)	5.9 µM (active)	–	9.35 µM (active)	–	8.33 µM (active)	–	–	-15.6% (inactive)	–	inactive	–	4.18 µM (active)

From PubChem BioAssay (NCATS)
